Data as given in PubChem BioAssay (NCI).
Compounds without any hit were thinned out: in the full panel of roughly 79,000, 15% have a hit. A number with no mark means an inactive call. Calls of active or inactive are those of the source. No stated cut-off is given here; in the data, active means growth inhibition above about 70%; inactive means the rest.

Test: NCI Yeast Anticancer Drug Screen. Data for the wt1 strain (AID 149);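 further: 0% = growth of vehicle-treated wt1 cultures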
Conditions: S. cerevisiae wt1 strain (SPY 50644) growth inhibition, hits give high values
Method: Growth inhibition of yeast strains with defined genetic alterations is measured as a screen for potential anti-cancer activity. Selected strains with alterations in DNA damage repair or cell cycle control were exposed to compounds and growth inhibition was measured relative to vehicle treated controls. The strain used in this assay is wt1

Compound | growth inhibition (at 1.2 µM) [%] | growth inhibition (at 3.7 µM) [%] | growth inhibition (at 11.0 µM) | growth inhibition (at 33.0 µM) | growth inhibition (at 100.0 µM)
CCCCCCCCCCCCOC1C(COCCN2CCCC2)OC2OC(C)(C)OC21 (stereo not given) | 23 | 15 | 93% (active) | 99% (active) | 99% (active)
CCOC(=O)C(NC(=O)c1ccccc1)[CH](c1ccccc1)[Sn]([c]1ccccc1)([c]1ccccc1)[c]1ccccc1 (stereo not given) | -81 | 0 | 0% | 11% | 93% (active)
O=C(c1c(F)c(F)c(F)c(F)c1F)c1c(F)c(F)c(F)c(F)c1F | 3 | 49 | 95% (active) | 99% (active) | 99% (active)
O=c1[nH]cc(F)c(=O)[nH]1 | -1 | -1 | 9% | 34% | 64%
Cc1c(N=Nc2ccc(Cl)cc2)c(C)n(C2OC(CO)C(O)C(O)C2O)c(=S)c1C#N (stereo not given) | 1 | 2 | 3% | 9% | 24%
O=Cc1ccccc1B(O)O | -3 | -1 | 66% | 99% (active) | 99% (active)
O=C1C(Br)=CC(Br)(Br)C=C1Br | 6 | 9 | 47% | 97% (active) | 99% (active)
Cc1nc2ccc(Br)cc2c(=O)n1-c1ccc(NC2OCC(O)C(O)C2O)cc1 (stereo not given) | 3 | 9 | 12% | 32% | 70% (active)
